The sample as a whole holds a higher share of hits than the screen did.
IMPase Li inh: membrane-permeable IMPase blocker, potentiated with lithium; CHO-M1 cells, IP1 TR-FRET (IP-One), carbachol + lithium; Potency, µM (series often up to 59.4 µM), for inactives: at the highest dose activity, negative = IMPase inhibition, most hits filed as inhibitors; hit rate 0.35% among 210,000; AID 1457;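 also: IP1 builds up when IMPase is blocked and the TR-FRET signal falls; plate controls were basal vehicle for no effect and high inhibitor control for full effect; nearly all actives have a fitted effect of over 50% in size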
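Test compounds were applied to CHO-M1 cells previously cultured for 16–30 h at 2000 per well. A small lithium amount accompanied them; after 30 min at 37C, IP1 was quantified by TR-FRET.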
Tb PFK inh: T. brucei PFK enzyme inhibition | O15648 | T. brucei PFK, ADP-Glo luminescence | Potency, µM (highest dose often 57.5 µM), for inactives: at the top dose activity, negative = inhibition, most hits filed as inhibitors | hit rate 0.17% among 330,000 | AID 485367;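 also: 0% = uninhibited 1x PFK enzyme wells and -100% = no-enzyme wells; nearly all actives have a fitted effect of over 60% in size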
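Activity is normalized to no-enzyme wells (full inhibition) and 1.25 nM enzyme wells (no inhibition). Reaction: 0.5 mM F6P, 0.1 mM ATP, 45 min RT, ADP-Glo luminescence; concentration-response curves fitted and classed by quality.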
RGS12 GoLoco inh: inhibitors of human Gai1-RGS12 GoLoco interaction (red fluorophore). Gai1:RGS12 GoLoco peptide FP, rhodamine, 10 min. Potency, µM (series often up to 61.6 µM), inactives show at the highest dose activity, negative = inhibition, actives largely listed as inhibitors. hit rate 0.44% among 230,000; active = well fitted inhibition curve with a large enough effect, not every such curve was filed as active; inactive = no such curve, though single readings can be large or run the other way; also: nearly all actives have a fitted effect of over 30% in size
Target sequence (P63096 whole entry, looked up): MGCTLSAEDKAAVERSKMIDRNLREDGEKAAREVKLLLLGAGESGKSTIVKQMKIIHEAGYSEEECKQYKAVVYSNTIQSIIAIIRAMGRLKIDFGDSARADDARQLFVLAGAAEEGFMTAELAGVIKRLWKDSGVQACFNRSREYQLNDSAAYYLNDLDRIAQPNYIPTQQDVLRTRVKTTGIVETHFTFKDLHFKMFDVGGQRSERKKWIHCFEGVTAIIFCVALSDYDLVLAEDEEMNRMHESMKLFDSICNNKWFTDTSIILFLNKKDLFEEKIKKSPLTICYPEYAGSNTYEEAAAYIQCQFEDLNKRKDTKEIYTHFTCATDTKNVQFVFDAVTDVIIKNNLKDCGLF
NPSR antag: neuropeptide S receptor (human) antagonism, cAMP; Potency, µM (series often up to 38.3 µM), for inactives: top-dose activity change, negative = inhibition, hits mostly inhibitors; CHO-NPSR cells, cAMP TR-FRET, antagonist mode; hit rate 1% among 220,000; Q6W5P4; AID 1461; also: nearly all actives have a fitted effect of over 50% in size
MBNL1 CUG block: MBNL1-poly(CUG) RNA binding inhibition; AID 2675; hit rate 0.036% among 280,000; TR-FRET MBNL1-His/biotin-(CUG)12 binding, 665/545 ratio; Q9NR56; Potency, µM (doses to about 57.5 µM), for inactives: at the highest dose activity change, negative = inhibition, hits mostly inhibitors; active = well fitted inhibition curve with a large enough effect in the signal ratio, with a control signal flat, not every such curve was filed as active; inconclusive = small, poorly fitted or top-dose-only effect, or effect the other way, or a change in a side signal; inactive = no such curve, though single readings can be large or run the other way; the % refers to the signal ratio
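TR-FRET between His-tagged MBNL1 and biotin-(CUG)12 RNA, detected with Tb anti-His antibody (0.055 ng/ul) and streptavidin-XL665 (5 nM), 60 min at room temperature. Compounds titrated 92 nM to 58 uM; 665/545 nm ratio normalized to buffer and complex controls.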
* marks the source's active call; other numbers are inactive results; ? = inconclusive; . = not tested or not shown; ! = not active in a repeat; [ ] = dose if it differs, or a comment. Unless noted, calls follow the shape of the dose curve; as a rule, active = well fitted curve in the direction sought with a large enough effect; inconclusive = small, poorly fitted or top-dose-only effect, or another doubt; inactive = no such curve, though single readings can be large; an effect the other way counts as inactive or inconclusive. Unless noted, % is scaled to controls: 0 for no effect and ±100 for the full control effect; potency is read from the fitted curve at half-maximal effect.

SMILES	IMPase Li inh	Tb PFK inh	RGS12 GoLoco inh	NPSR antag	MBNL1 CUG block
CC1(C)CC23C(=O)CCC(O)C2(C)CCC13 (stereo not drawn)	-13%	.	-2%	.	.
C[N+]1(CC(=O)OCCCC2CCCCC2)CCCC1	20%	4%	10%	6%	5%
COc1ccccc1-c1n[nH]c(=S)n1-c1ccccc1	2µM*	6%	6%	11%[46.1 µM]	19%
COc1cc(N(Cc2ccccc2)Cc2ccccc2)c2ncn(C(C)C)c2c1	.	-1%	.	.	.
COc1ccc(NS(=O)(=O)c2ccc(N3CCOCC3)c(NC(=O)c3ccco3)c2)cc1	7%	6%	-12%	-26%	-6%
COc1ccc(C2c3c(ncn(CCN4CCOCC4)c3=N)Oc3ccc4ccccc4c32)cc1OC (stereo not drawn)	-1%[38.3 µM]	-2%	13%	1µM*	6%
Cc1ccc(-c2csc3nnc(SCC(=O)Nc4nsc(-c5ccccc5)n4)n23)cc1	-6%[38.3 µM]	.	1%	?	-1%
Cc1ccc(C2C(C(=O)c3ccco3)=C(O)C(=O)N2c2nnc(C)s2)cc1 (stereo not drawn)	10µM*	-7%	-5%	-20%[46.1 µM]	?
CCOC(=O)c1ccccc1NC(=O)c1cccnc1	12%	20%	-2%	-8%[46.1 µM]	-6%
CCc1ccccc1Nc1nn2c(=O)c3ccc(C(=O)NCCCOC(C)C)cc3nc2s1	.	0%	.	.	.
CCCCC1=CC2=C(c3ccco3)C(=O)C(C)(OC(=O)c3ccc(OC)cc3)C(=O)C2=CN1CCOC (stereo not drawn)	-19%	3%	-3%[14.2 µM]	-20%	14%
CC(C)CCNC(=O)CC1Nc2c3ccccc3nc(=S)n2C1=O (stereo not drawn)	-22%[38.3 µM]	4%	11%	17%[46.1 µM]	13%
COc1cc(/C=C(\C#N)c2nc3ccccc3[nH]2)cc(OC)c1O	31%	1%	217%	-31%	?
N#Cc1nc(-c2cccc3ccccc23)oc1NCCN1CCCCC1	11µM*	-2%	8%	29%[46.1 µM]	?
C[N+]1(CC(=O)OCCCc2ccccc2)CCOCC1	-2%[38.3 µM]	-2%	13µM*	2%[46.1 µM]	-29%
COc1ccc2[nH]c3c(=S)nc[nH]c3c2c1	2.8µM*	-12%	9%	29%	?
CCc1cccc(NC(=O)Cn2c3[n+](c4ccc(C(F)(F)F)cc42)CCCCC3)c1	13%	1%	14µM*	2%	-10%
O=C(O)CCSc1nc2ccccc2c(=O)[nH]1	5%	12%	-9%	9%	-5%
COc1ccc(/C(O)=C2\C(=O)C(=O)N(c3cc(C)on3)C2c2ccccc2OC)cc1 (stereo not drawn)	6.3µM*	-8%	-5%	2%[46.1 µM]	?
CC(C)C1CCC(C(=O)NC(Cc2ccccc2)C(=O)O)CC1 (stereo not drawn)	4%	.	20µM*	.	.
Cc1nc2ccccc2c(=O)n1CCc1ccccc1	.	5%	.	.	-22%
CC1CCC/C(=C\Nc2ccc(O)cc2)C1=O (stereo not drawn)	29%[38.3 µM]	-5%	28µM*	-4%[46.1 µM]	?
O=C(c1csnn1)N1CCC2(CCCN(Cc3ccccc3)C2)CC1	22%	.	7%	.	.
CCOC(=O)CC(=O)CSc1ncnc2c1oc1ccccc12	8.9µM*	2%	-6%	?	?
CCn1c(Cl)c(C=O)s/c1=N\S(=O)(=O)c1ccccc1	.	-26%	180%	10µM*	?
SMILES	IMPase Li inh	Tb PFK inh	RGS12 GoLoco inh	NPSR antag	MBNL1 CUG block
CN(C)CCNC(=O)c1cc2c(s1)-c1ccccc1OC2	8.9µM*	2%	35%	16%[46.1 µM]	?
CC(=O)OCC(=O)[C@@]1(O)CCC2C3C[C@H](C)C4=CC(=O)C=CC4(C)C3C(O)CC21C (stereo partly drawn)	15%	.	-41%	.	.
Cc1ccc(C)n1-c1ccc(C(=O)O)cc1	-19%[38.3 µM]	11µM*	0%	-12%[46.1 µM]	-11%
Nc1nc(N)c(N=O)c(OCC2CCCCC2)n1	.	-1%	.	.	?
Nc1c(OCC(=O)O)ccc2cc(S(=O)(=O)O)ccc12	14%	.	5%[14.2 µM]	.	.
COC1=CC(=O)C=C(OC)C1=O	43%	.	20µM*	.	.
